From PubChem BioAssay (NCI)
About 83,000 compounds went through this panel and 20% of them were active in at least one assay; those are over-represented in the sample as a whole.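 Interpretation: 100, growth as untreated; towards 0, rising growth inhibition; 0, no net growth; 0 to -100, cell death. Compounds scoring below 10 were considered active.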 Activity calls are given as the source filed them.

How the values were obtained:
Assay in all cases: NCI-60 one-dose screen, 48 h (100 = growth as untreated, 0 = no growth, -100 = all killed)
Settings in all cases: 10 µM unless noted
NCI-H23 lung = test system: NCI-H23 lung
NCI-H226 lung = test system: NCI-H226 lung
NCI-H322M lung = test system: NCI-H322M lung
HOP-62 NSCLC = test system: HOP-62 NSCLC
HOP-92 NSCLC = test system: HOP-92 NSCLC
NCI-H522 lung = test system: NCI-H522 lung
A549/ATCC NSCLC = test system: A549/ATCC NSCLC
786-0 renal = test system: 786-0 renal
COLO 205 colon = test system: COLO 205 colon
DU-145 prostate = test system: DU-145 prostate
K-562 leukemia = test system: K-562 leukemia
MALME-3M melanoma = test system: MALME-3M melanoma
MDA-MB-231 breast = test system: MDA-MB-231 breast
RXF 393 renal = test system: RXF 393 renal
SF-268 CNS = test system: SF-268 CNS
SF-295 CNS = test system: SF-295 CNS
SF-539 CNS = test system: SF-539 CNS
UACC-257 melanoma = test system: UACC-257 melanoma
M14 melanoma = test system: M14 melanoma
NCI-H460 lung = test system: NCI-H460 lung

Measured: growth

COc1cc(C2CC(c3ccc(C(F)(F)F)cc3)=Nc3c(N)nc(N)nc3N2)ccc1Oc1nc(Nc2ccc(F)cc2)nc(N(C)C)n1 (stereo not drawn)
active: K-562 leukemia 7.52% | RXF 393 renal 3.99%
inactive: NCI-H23 lung 82.2% | NCI-H226 lung 58.6% | NCI-H322M lung 90.8% | HOP-62 NSCLC 81.2% | HOP-92 NSCLC 33.3% | NCI-H522 lung 30% | A549/ATCC NSCLC 45.9% | 786-0 renal 39.1% | COLO 205 colon 39% | DU-145 prostate 59.9% | MALME-3M melanoma 65.3% | MDA-MB-231 breast 29.5% | SF-268 CNS 53.3% | SF-295 CNS 36.6% | SF-539 CNS 51.4% | UACC-257 melanoma 50.3% | M14 melanoma 28.2%

Cc1ccccc1NC(=O)c1cccc(NC(=O)CCl)c1
inactive: NCI-H23 lung 52.8% | NCI-H226 lung 42.4% | NCI-H322M lung 101% | HOP-62 NSCLC 32.3% | HOP-92 NSCLC 70% | A549/ATCC NSCLC 59.1% | 786-0 renal 16.6% | COLO 205 colon 76.5% | DU-145 prostate 69.4% | K-562 leukemia 28.1% | MALME-3M melanoma 79.6% | MDA-MB-231 breast 49.7% | RXF 393 renal 49.7% | SF-268 CNS 60.1% | SF-295 CNS 38.4% | SF-539 CNS 51.3% | UACC-257 melanoma 47.5% | M14 melanoma 50.5%
active: NCI-H522 lung -71.7%

Cc1ccc(Cl)cc1NC(=O)Nc1nc2ccc([N+](=O)[O-])cc2s1
inactive: DU-145 prostate 18.6% | SF-268 CNS 27.5%
active: NCI-H23 lung -28.6% | NCI-H226 lung -9.03% | HOP-62 NSCLC -68.1% | NCI-H460 lung -41.5% | HOP-92 NSCLC -28.6% | NCI-H522 lung -36.8% | A549/ATCC NSCLC -25.8% | 786-0 renal -27.9% | COLO 205 colon -87.9% | K-562 leukemia 1.86% | MALME-3M melanoma -24.4% | MDA-MB-231 breast -42.2% | RXF 393 renal -22.7% | SF-295 CNS -45.4% | SF-539 CNS -33.9% | UACC-257 melanoma -20.9% | M14 melanoma -33.5%

CC(Nc1ncnc2ccc(-c3ccc4oc(N)nc4c3)cc12)c1ccccc1 (stereo not drawn)
inactive: NCI-H23 lung 16.4% | NCI-H522 lung 18.4% | A549/ATCC NSCLC 13.3% | COLO 205 colon 14% | DU-145 prostate 14% | SF-268 CNS 35.6% | UACC-257 melanoma 73.4% | M14 melanoma 23.7%
active: NCI-H226 lung -10.2% | NCI-H322M lung -24.9% | HOP-62 NSCLC -53.1% | HOP-92 NSCLC -45.9% | 786-0 renal -48.2% | K-562 leukemia 7.11% | MALME-3M melanoma -26.5% | MDA-MB-231 breast -38% | RXF 393 renal -77.9% | SF-295 CNS -17.4% | SF-539 CNS -89.4%

CCN1CCN(Cc2ccc(C(=O)Nc3cccc(Nc4ccc5c(OC)cccc5n4)c3)cc2C(F)(F)F)CC1
active: NCI-H23 lung -96.1% | NCI-H226 lung -85.8% | NCI-H322M lung -100% | HOP-62 NSCLC -63.5% | HOP-92 NSCLC -75.1% | NCI-H522 lung -83.3% | A549/ATCC NSCLC -68% | 786-0 renal -73% | COLO 205 colon -67.5% | DU-145 prostate -57.9% | K-562 leukemia 0.423% | MALME-3M melanoma -94.8% | MDA-MB-231 breast -94% | RXF 393 renal -93.3% | SF-268 CNS -19.1% | SF-295 CNS -95.3% | SF-539 CNS -100% | UACC-257 melanoma -82.8% | M14 melanoma -74.8%

CC1=C(C(=O)Nc2ccccc2)C(c2cccc(Cl)c2Cl)n2c(nc3ccccc32)N1 (stereo not drawn)
inactive: NCI-H23 lung 61.3% | NCI-H226 lung 70.5% | NCI-H322M lung 60.3% | HOP-62 NSCLC 88.6% | HOP-92 NSCLC 40.6% | NCI-H522 lung 25.3% | A549/ATCC NSCLC 33.2% | 786-0 renal 53.4% | COLO 205 colon 63.9% | DU-145 prostate 71.1% | K-562 leukemia 26.5% | MALME-3M melanoma 71.4% | MDA-MB-231 breast 71.4% | RXF 393 renal 34.5% | SF-268 CNS 42.5% | SF-295 CNS 47.1% | SF-539 CNS 71.4% | UACC-257 melanoma 60.8% | M14 melanoma 48.8%

O=C1N/C(=N\c2nccs2)S/C1=C\c1ccc([N+](=O)[O-])cc1
active: NCI-H226 lung 6.47% | NCI-H522 lung -1.75% | A549/ATCC NSCLC 9.8% | RXF 393 renal 8.41% | SF-539 CNS 4.72% | UACC-257 melanoma 8.51% | M14 melanoma 5.66%
inactive: NCI-H23 lung 32.7% | NCI-H322M lung 23.2% | HOP-62 NSCLC 37.4% | HOP-92 NSCLC 16.7% | 786-0 renal 19.7% | COLO 205 colon 23.2% | DU-145 prostate 39.9% | K-562 leukemia 13.3% | MALME-3M melanoma 28.4% | MDA-MB-231 breast 10.8% | SF-268 CNS 19.9% | SF-295 CNS 15%
